Values joined by “and” are separate entries in the source; they are usually repeats but may differ in a detail not shown here. Equal values may be shown once. Hit rate of the full screen: of about 220,000 compounds, about 2,400 (1.1%) were called active.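 Rule for the calls: active = inhibition above a per-campaign cutoff, the mean inhibition of all tested compounds plus 3 SD (cut at about 27% in these data); inactive = the rest.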 The sample as a whole holds a higher share of actives than the screen did.
assay: growth loss in parental Ba/F3 cells – cell-based, murine pro-B, CellTiter-Glo luminescence, counter-screen for JAK2V617F inhibitor project (AID 1486); conditions: Ba/F3 parental viability, CellTiter-Glo ATP luminescence; at 5.6 µM; stronger effect = higher value;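 note: 0% = DMSO wells and 100% = JAK Inhibitor I control wells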

Row | SMILES | inhibition
1 | Cc1cc(N2CCOCC2)nc2ccc(NC(=S)N3CCN(Cc4ccccc4)CC3)cc12 | 5.21% (inactive)
2 | COCCOC(=O)C1=C(C)NC(=O)CC1c1cc2c(cc1Br)OCO2 (configuration not stated) | 3.68% (inactive)
3 | CCOC(=O)C1=C(CC)OC(N)=C(C#N)C1c1ccc(F)cc1F (configuration not stated) | 0.94% (inactive)
4 | CCOC(=O)c1ccc(NNC(C)=O)c([N+](=O)[O-])c1 | -0.42% (inactive)
5 | CN(C)C(=O)c1cccn(Cc2cccc(C(F)(F)F)c2)c1=O | 1.53% (inactive)
6 | CC(NC(=S)Nc1ccccc1)C(c1cccs1)N1CCOCC1 (configuration not stated) | -4.02% (inactive)
7 | CN(CC(=O)Nc1cccc(F)c1)CC(=O)Nc1cccc([N+](=O)[O-])c1 | 3.37% (inactive)
8 | CCO/C=C1\C(=O)N(c2ccc(OCC)cc2)C(=O)c2ccccc21 | 0.91% (inactive)
9 | Cc1cc(OCCCC(=O)NCCN2C(=O)S/C(=C\c3cccnc3)C2=O)ccc1Cl | 6.03% (inactive)
10 | CSC(=S)N/N=C/c1c[nH]c2ccccc12 | 3.36% (inactive)
11 | CCCCCn1c(=O)c(C(=O)OCC)c(Cl)c2ccccc21 | -3.36% (inactive)
12 | COc1ccccc1NC1=NC2(CCCC2)N=C(N)N1 | 10.5% (inactive)
13 | Cc1ccc(C)c(NC(=O)c2ccc(OC(=O)c3ccco3)cc2)c1 | 5.55% (inactive)
14 | COc1ccc(S(=O)(=O)NCC2CCCN(C(=O)c3occc3C)C2)cc1 (configuration not stated) | 7.62% (inactive)
15 | CCCc1ccc(C(=O)[C@@H]2[C@@H](C(C)=O)N3c4ccc(F)cc4C=C[C@@H]3[C@@]23C(=O)Nc2ccccc23)cc1 | -6.87% (inactive)
16 | CCn1c(SCC(=O)Nc2ccc(C)cc2)nc2nc3c(cc2c1=O)CCCC3 | 1.35% (inactive)
17 | COc1ccc(C(=O)CN(C(=O)c2ccc(Cl)cc2)N2C(=O)c3ccccc3C2=O)cc1 | -0.72% (inactive)
18 | COc1ccc(-c2csc(NC3OC(=O)c4ccccc43)n2)cc1 (configuration not stated) | -1.11% (inactive)
19 | NS(=O)(=O)c1ccc(NC(=O)COC(=O)c2ccc(Cl)nc2)cc1 | 4.09% (inactive)
20 | Cc1ccc(/C=N/NC(=O)COc2ccccc2-c2ccccc2)cc1 | 83.4% (active)
21 | CCOC(=O)C1=C(C)NC(=S)NC1c1cccs1 (configuration not stated) | 3.93% (inactive)
22 | Cc1ccc(/C=N/NC(=S)NC2CCCCC2)o1 | -7.43% (inactive)
23 | O=C(O)CCC(=O)Nc1nc2ccc([N+](=O)[O-])cc2s1 | 3.87% (inactive)
24 | CCCOC(=O)c1[nH]c2c(c1C)C(=O)CC(c1cccs1)C2 (configuration not stated) | 75.9% (active)
25 | CC(C)CC(=O)N1CCC(O)(CS(=O)(=O)Cc2ccccc2)CC1 | 50.5% (active)

Row | SMILES | inhibition
26 | COc1cc(OC)cc(C(=O)NC2CCN(C(=O)N3c4ccccc4Sc4ccccc43)CC2)c1 | 6.78% (inactive)
27 | COc1ccc(C(=O)NC(=S)Nc2ccc(N3CCCC3)cc2)cc1OC | 3.89% (inactive)
28 | COc1cc(C2CC(=O)c3cnc(NC(C)=O)nc3C2)cc(OC)c1OC (configuration not stated) | 2.9% (inactive)
29 | O=C(Cn1c(COc2ccccc2)nc2ccccc21)Nc1cc(Cl)c(Cl)cc1Cl | 2.68% (inactive)
30 | COc1ccc(Br)cc1CN(C)CC(=O)Nc1cc([N+](=O)[O-])ccc1OC | -2.62% (inactive)
31 | CSc1ccc(/C=N/NC(=O)c2cccc(Cl)c2)cc1 | 1.81% (inactive)
32 | CC(C)(C)c1nnc(NC(=O)C2c3ccccc3Oc3ccccc32)s1 | 0.88% (inactive)
33 | Cc1c(CCO)c(=O)n(-c2ccccc2)n1S(=O)(=O)c1ccc(F)cc1 | 41% (active)
34 | Cc1ccc(C(=O)COc2cccc(NC(=O)c3ccco3)c2)cc1 | 95.5% (active)
35 | Cc1cc(/C=N/Nc2ccc([N+](=O)[O-])cn2)c(C)n1-c1cccc(C(=O)O)c1 | -1.49% (inactive)
36 | CSc1nc(N(C)NC(=O)c2cccc(C)c2)c2ccccc2n1 | 90.9% (active)
37 | Cc1ccc(NC(=O)c2oc3ccccc3c2C)c([N+](=O)[O-])c1 | 2.45% (inactive)
38 | CCCCCCCC(=O)OC(CN1CCCCCC1)CN1CCCC1=O (configuration not stated) | 2.21% (inactive)
39 | CC(=O)Nc1cccc(OCC(=O)/C=C2\N(C)c3ccccc3C2(C)C)c1 | 44.2% (active)
40 | Cc1cc(C)c(NC(=O)CN2CCOCCOCCOCCOCC2)c(C)c1 | 2.62% (inactive)
41 | Cn1c(=O)c2c(nc(NCCc3ccccc3)n2Cc2ccccc2)n(C)c1=O | 6.77% (inactive)
42 | O=C(O)Cc1csc(NC(=O)CSc2nnnn2-c2ccc(O)cc2)n1 | -4.21% (inactive)
43 | c1ccc(-n2ncc3c2ncn2c(C4CCCCC4)nnc32)cc1 | 97.5% (active)
44 | CC1=C(C)CC(C(=O)NNC(=O)c2csc3c2CCC(C(C)(C)C)C3)C(C(=O)O)C1 (configuration not stated) | 4.65% (inactive)
45 | S=c1[nH]nc(-c2ccccc2)n1/N=C/c1c[nH]c2ccccc12 | 0.81% (inactive)
46 | N#Cc1ccccc1NC(=O)c1cccc(COc2ccc(Cl)cc2Cl)c1 | 1.93% (inactive)
47 | CC(O)C(NS(=O)(=O)c1ccc(Cl)cc1)C(=O)OCc1cc([N+](=O)[O-])cc2c1OCOC2 (configuration not stated) | 4.65% (inactive)
48 | O=C(COC(=O)CCc1nc2ccccc2c(=O)[nH]1)Nc1ccc(N2CCOCC2)cc1 | -2.42% (inactive)
49 | Cc1ccc(-n2c(C)cc(/C=N/Nc3ccc([N+](=O)[O-])cn3)c2C)c(C)c1 | 50.2% (active)
50 | CCN1/C(=C/c2ccc3ccc(C)cc3[n+]2CC)Sc2ccccc21 | 87.6% (active)

Row | SMILES | inhibition
51 | O=C(O)CC1=C(Nc2ccccc2)C(=O)N(c2ccccc2)C1c1ccc(Cl)cc1 (configuration not stated) | 1.11% (inactive)
52 | CCCOc1ccccc1C1CC(=O)Nc2cc3c(cc21)OCO3 (configuration not stated) | 71.8% (active)
53 | CN(C)/C(CN1CCCCC1)=C1\N=C(c2ccccc2)OC1=O | 7.38% (inactive)
54 | O=c1c2ccccc2nc2n1C(CSCc1ccccc1)CS2 (configuration not stated) | 39.8% (active)
55 | C/C(CC(=O)NC(C)c1ccccc1)=N\NC(N)=S (configuration not stated) | -3.5% (inactive)
56 | O=C(Nn1c(SCc2ccc([N+](=O)[O-])cc2)nc2ccccc2c1=O)c1ccc(F)cc1 | -1.55% (inactive)
57 | Cc1ccc(S(=O)(=O)N2CCCC2C(=O)OCc2nc3sc(C)c(C)c3c(=O)[nH]2)cc1 (configuration not stated) | 3.55% (inactive)
58 | CCCn1c(SCC(=O)Nc2ccc(C)c(S(=O)(=O)N3CCOCC3)c2)n[nH]c1=O | 4.59% (inactive)
59 | COc1ccccc1C1C(C#N)=C(N)Oc2c1c(-c1ccccc1)nn2-c1ccccc1 (configuration not stated) | 4.31% (inactive)
60 | COc1ccc(C(=O)C[n+]2ccc(C)cc2)cc1 | 2.06% (inactive)
61 | CCOc1cccc(NC(=O)Cn2nc(-c3ccc4c(c3)OCCO4)ccc2=O)c1 | 1.09% (inactive)
62 | C=CCNc1scc(-c2ccccc2)[n+]1CC=C | 1.05% (inactive)
63 | CCCCN(C(=O)c1ccc(OC(F)(F)F)cc1)c1c(N)n(CCC)c(=O)[nH]c1=O | 3.34% (inactive)
64 | CCn1c2ccccc2c2cc(NC(=O)CNC)ccc21 | 3.93% (inactive)
65 | COc1cccc(C(O)Cc2nc3ccccc3n2C)c1OC (configuration not stated) | 0.12% (inactive)
66 | O=C(O)c1cccc(NC(=S)N/N=C/c2c[nH]c3ccccc23)c1 | 7.89% (inactive)
67 | Fc1ccc(NC(=S)N2CCc3[nH]c4ccccc4c3C2)cc1 | 35% (active)
68 | Cc1ccnc(NC(=O)c2ccc(NC(=O)c3ccco3)cc2)c1 | -0.11% (inactive)
69 | O=C(Cn1cnc2ccccc21)N/N=C/c1ccco1 | 1.87% (inactive)
70 | Cc1nn(-c2ccc([N+](=O)[O-])cc2)c(N)c1-c1ccccc1 | -2.11% (inactive)
71 | CC1CCN(c2c(NCc3ccc(C(=O)NCc4ccccc4)cc3)c(=O)c2=O)CC1 | -0.24% (inactive)
72 | COC(=O)c1ccc(/C=N/N2C(C)CCCC2C)cc1 (configuration not stated) | -0.91% (inactive)
73 | CCCCNc1nc2c(c(=O)n(C)c(=O)n2C)n1Cc1cccc(OC)c1 | 48.4% (active)
74 | CC(C)(C)c1ccc(Oc2ccc(N)cc2)cc1 | 36.8% (active)
75 | COc1cccc(CC2(CO)CCCN(Cc3nc(-c4cccs4)oc3C)C2)c1 (configuration not stated) | 10.4% (inactive)

Row | SMILES | inhibition
76 | COC(=O)c1ccc(Cc2ccccc2)o1 | 1.87% (inactive)
77 | COc1ccc(Nc2oc(-c3ccccc3Cl)nc2C#N)cc1 | 29.4% (active)
78 | O=C(NC(Nc1nc2ccc([N+](=O)[O-])cc2s1)(C(F)(F)F)C(F)(F)F)c1ccccc1 | 53.4% (active)
79 | Cc1ccc(Nc2c3c(nc4ccccc24)CCC3)cc1 | -1.93% (inactive)
80 | CSC1=NCCN1C(=O)Cc1cccc2ccccc12 | 2.66% (inactive)
81 | O=c1c2ccccc2nc2n1C(CSCc1cccc(C(F)(F)F)c1)CS2 (configuration not stated) | 17.3% (inactive)
82 | Cc1nnc(CN(C)Cc2cn[nH]c2-c2ccc(-c3ccccc3)cc2)o1 | 3.87% (inactive)
83 | Cc1ccc(CN2CCN(Cc3ccccc3-c3ccco3)CC2CCO)o1 (configuration not stated) | 6.27% (inactive)
84 | CCCC(=O)Nc1nc2ccc(NC(=O)c3c(F)c(F)c(OC)c(F)c3F)cc2s1 | 83.3% (active)
85 | CCOc1ccc(OCc2cccc(C(=O)N(CC)CC)c2)cc1 | 1.21% (inactive)
86 | O=c1[nH]cnc2c1c(-c1ccccc1)cn2-c1ccc(F)cc1 | 5.71% (inactive)
87 | COc1ccc(OC)c(Nc2nc(-c3ccc(O)c(O)c3)cs2)c1 | 7.93% (inactive)
88 | O=C(CSc1nc2cc3c(cc2c(=O)n1CCC1=CCCCC1)OCO3)NCc1ccco1 | 33.2% (active)
89 | Cc1ccc(C(=O)C[n+]2cc(-c3ccccc3)n3c2CCCCC3)cc1 | 70.7% (active) and 65.4% (active)
90 | COc1ccc(C(=O)Nc2ccc(F)cc2F)cc1 | -0.96% (inactive)
91 | C/C(=N\N1CCN(Cc2ccc(C)cc2)CC1)c1ccco1 | 3.54% (inactive)
92 | Cc1cccc(NC(=S)N2CCCC(c3nc4ccccc4[nH]3)C2)c1 (configuration not stated) | 5.36% (inactive)
93 | CC1(C)CC(=O)C=C(N2CCCC2)C1 | -2.25% (inactive)
94 | CN(C)CCCNC(=O)/C=C/c1ccc(OCc2c(F)cccc2Cl)cc1 | 7.63% (inactive)
95 | COC(=O)C1CCN(C(=O)c2cc(=O)[nH]c3ccccc23)CC1 | 5.12% (inactive)
96 | COc1ccc(NC(=O)Nc2ccc3nc(C)c(C)nc3c2)cc1 | 1.19% (inactive)
97 | O=c1oc(-c2ccccc2NS(=O)(=O)c2ccc(Cl)cc2)nc2ccccc12 | 2.45% (inactive)
